PubChem BioAssay (Tox21)
Results filed as inconclusive are left out. Calls of active or inactive are those of the source. Unless noted, calls follow the shape of the dose curve; as a rule, active = well fitted curve in the direction sought with a large enough effect in the repeat runs; inconclusive = weak or mixed curves; inactive = no such curve, though single readings can be large; an effect the other way counts as inactive or inconclusive.

How the values were obtained:
[1] = qHTS assay to identify small molecule agonists of the peroxisome proliferator-activated receptor delta (PPARd) signaling pathway - cell viability counter screen (AID 743211); also: nearly all actives have a fitted effect of over 55% in size; also: potency is read from the fitted curve at half-maximal effect
In short: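 Viability of GeneBLAzer PPARd UAS-bla HEK293H cells was assessed after 17 h compound incubation at 37C, using CellTiter-Glo reagent added after the reporter read and luminescence recorded 30 min later.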

[2] = target: Peroxisome proliferator-activated receptor delta (Homo sapiens) (UniProt Q03181); experiment: qHTS assay to identify small molecule agonists of the peroxisome proliferator-activated receptor delta (PPARd) signaling pathway (AID 743212; calls by dose curve;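 also: HEK293H cells with PPARd UAS beta-lactamase reporter GeneBLAzer system; % is scaled to controls: 0 for no effect and ±100 for the full control effect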)
Chain of Peroxisome proliferator-activated receptor delta (Homo sapiens) (Q03181 whole entry, looked up): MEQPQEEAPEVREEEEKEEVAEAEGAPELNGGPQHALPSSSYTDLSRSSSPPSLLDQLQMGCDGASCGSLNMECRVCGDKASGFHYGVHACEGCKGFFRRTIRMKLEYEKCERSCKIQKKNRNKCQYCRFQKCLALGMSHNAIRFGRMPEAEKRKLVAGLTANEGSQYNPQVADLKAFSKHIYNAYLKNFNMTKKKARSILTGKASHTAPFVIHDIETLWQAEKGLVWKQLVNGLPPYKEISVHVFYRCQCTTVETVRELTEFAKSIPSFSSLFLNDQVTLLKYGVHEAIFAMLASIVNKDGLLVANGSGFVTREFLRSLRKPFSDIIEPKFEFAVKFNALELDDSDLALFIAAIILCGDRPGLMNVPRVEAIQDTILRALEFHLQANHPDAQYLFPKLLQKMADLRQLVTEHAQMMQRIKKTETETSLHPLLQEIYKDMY
In short: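 Beta-lactamase reporter read by fluorescence (LiveBLAzer B/G FRET, 2 h, room temperature). Test agents, in DMSO, incubated at 37 C with PPARd-bla HEK293H cells.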

[3] = qHTS assay to identify small molecule antagonists of the peroxisome proliferator-activated receptor delta (PPARd) signaling pathway - cell viability counter screen (AID 743213); also: nearly all actives have a fitted effect of over 50% in size; also: potency is read from the fitted curve at half-maximal effect
In short: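 Viability counter-screen, qHTS format: PPARd-bla HEK293H, L165041 300 nM final, 17 h compound exposure at 37 C, CellTiter-Glo luminescence after 30 min RT.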

[4] = target: Peroxisome proliferator-activated receptor delta (Homo sapiens) (UniProt Q03181); experiment: qHTS assay to identify small molecule antagonists of the peroxisome proliferator-activated receptor delta (PPARd) signaling pathway (AID 743215; active = well fitted inhibition curve with a large enough effect in the signal ratio in the repeat runs, not every such curve was filed as active; the % refers to the signal ratio;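 also: cells stimulated with agonist L165041 at 300 nM final during compound exposure; series mostly up to about 62 µM; % is scaled to controls: 0 for no effect and ±100 for the full control effect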)
In short: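 Agonist L165041 (300 nM final) added with compound to PPARd-bla HEK293H UAS-bla reporter cells; 17 h incubation at 37 C. Read-out: LiveBLAzer FRET substrate, 2 h at room temperature, fluorescence intensity.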

[5] = target: Bile acid receptor (Homo sapiens) (UniProt Q96RI1); experiment: qHTS assay to identify small molecule antagonists of the farnesoid-X-receptor (FXR) signaling pathway (AID 743217; active = well fitted inhibition curve with a large enough effect in the signal ratio in the repeat runs, not every such curve was filed as active; the % refers to the signal ratio; also: % is scaled to controls: 0 for no effect and ±100 for the full control effect)
Chain of Bile acid receptor (Homo sapiens) (Q96RI1 whole entry, looked up): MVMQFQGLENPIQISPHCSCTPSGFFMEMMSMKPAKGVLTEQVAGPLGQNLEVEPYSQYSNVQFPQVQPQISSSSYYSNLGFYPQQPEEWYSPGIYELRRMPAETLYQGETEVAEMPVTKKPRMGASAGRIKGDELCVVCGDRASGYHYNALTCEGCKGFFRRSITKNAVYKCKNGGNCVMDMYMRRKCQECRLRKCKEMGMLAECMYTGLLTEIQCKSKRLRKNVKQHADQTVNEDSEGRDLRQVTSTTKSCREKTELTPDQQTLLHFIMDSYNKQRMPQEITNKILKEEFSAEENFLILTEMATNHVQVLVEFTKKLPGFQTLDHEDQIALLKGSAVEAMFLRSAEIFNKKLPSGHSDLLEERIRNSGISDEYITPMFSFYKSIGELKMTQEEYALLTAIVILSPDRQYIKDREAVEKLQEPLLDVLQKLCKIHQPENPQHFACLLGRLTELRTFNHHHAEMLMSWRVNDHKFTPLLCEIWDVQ
In short: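 Antagonist mode: chenodeoxycholic acid at 50 uM final stimulates a UAS-driven beta-lactamase reporter in HEK 293T FXR-bla cells during 16 h, 37C compound exposure. Read-out is FRET substrate fluorescence after 2 h at room temperature.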

[6] = qHTS assay to identify small molecule agonists of the farnesoid-X-receptor (FXR) signaling pathway - cell viability counter screen (AID 743218); also: nearly all actives have a fitted effect of over 45% in size; also: potency is read from the fitted curve at half-maximal effect
In short: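 Viability counter screen in the same wells: CellTiter-Glo luminescence, 30 min room-temperature incubation, measured after the beta-lactamase read. Cells were GeneBLAzer FXR-UAS-bla HEK 293T, compound-treated 16 h at 37C.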

[7] = target: Bile acid receptor (Homo sapiens) (UniProt Q96RI1); experiment: qHTS assay to identify small molecule agonists of the farnesoid-X-receptor (FXR) signaling pathway (AID 743220; active = well fitted activation curve with a large enough effect in the signal ratio in the repeat runs, not every such curve was filed as active; the % refers to the signal ratio; also: % is scaled to controls: 0 for no effect and ±100 for the full control effect)
In short: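 FXR-UAS-bla HEK 293T cells carrying a UAS-driven beta-lactamase reporter were plated for 5 h at 37C/5% CO2, then exposed to DMSO-dissolved Tox21 10K compounds for 16 h at 37C. A LiveBLAzer B/G FRET substrate was loaded for 2 h at room temperature before fluorescence reading.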

[8] = qHTS assay to identify small molecule antagonists of the farnesoid-X-receptor (FXR) signaling pathway - cell viability counter screen (AID 743221; active = well fitted cell-killing curve with a large enough effect in the repeat runs, not every such curve was filed as active; also: % is scaled to controls: 0 for no effect and ±100 for the full control effect; nearly all actives have a fitted effect of over 50% in size)
In short: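 Quantitative HTS of the Tox21 10K library run in parallel with the beta-lactamase reporter read. HEK 293T cells carrying a UAS-driven bla reporter got compound and 50 uM CDCA (final) for 16 h; ATP-based luminescence followed.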

[9] = target: Vitamin D3 receptor (Homo sapiens) (UniProt P11473); experiment: qHTS assay to identify small molecule agonists of the vitamin D receptor (VDR) signaling pathway (AID 743222; calls by dose curve; also: % is scaled to controls: 0 for no effect and ±100 for the full control effect)
Chain of Vitamin D3 receptor (Homo sapiens) (P11473 whole entry, looked up): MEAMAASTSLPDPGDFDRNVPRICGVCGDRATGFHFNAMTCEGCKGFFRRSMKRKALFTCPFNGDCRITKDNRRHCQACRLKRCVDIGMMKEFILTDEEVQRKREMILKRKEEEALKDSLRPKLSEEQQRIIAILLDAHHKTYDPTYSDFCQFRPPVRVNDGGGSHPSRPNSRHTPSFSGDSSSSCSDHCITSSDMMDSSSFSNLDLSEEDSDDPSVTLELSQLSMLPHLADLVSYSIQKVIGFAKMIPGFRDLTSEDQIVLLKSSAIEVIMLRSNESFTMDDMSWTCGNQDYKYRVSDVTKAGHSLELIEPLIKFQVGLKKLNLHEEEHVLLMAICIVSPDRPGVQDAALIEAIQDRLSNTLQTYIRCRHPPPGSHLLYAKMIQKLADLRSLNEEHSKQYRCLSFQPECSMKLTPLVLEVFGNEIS
In short: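 Agonist mode, beta-lactamase reporter: fluorescence from LiveBLAzer B/G FRET substrate (2 h, room temperature) read after 16 h compound treatment at 37 C of VDR-bla cells, which were pre-incubated 4 h after seeding.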

[10] = qHTS assay to identify small molecule agonists of the vitamin D receptor (VDR) signaling pathway - cell viability counter screen (AID 743224); also: nearly all actives have a fitted effect of over 50% in size; also: potency is read from the fitted curve at half-maximal effect
In short: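 Counter screen run in the same wells as the VDR-bla reporter assay: CellTiter-Glo luminescence, 30 min at room temperature, after 16 h compound treatment at 37C of cells pre-plated for 4 h.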

[11] = qHTS assay to identify small molecule antagonists of the vitamin D receptor (VDR) signaling pathway - cell viability counter screen (AID 743225); also: % is scaled to controls: 0 for no effect and ±100 for the full control effect; nearly all actives have a fitted effect of over 50% in size
In short: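 Cells (VDR-UAS-bla HEK 293T) are plated, rested 4 h at 37C, dosed with compound and 3 nM final 1-alpha,25-dihydroxy vitamin D3, and incubated 16 h. Viability is taken from CellTiter-Glo luminescence in the reporter wells.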

[12] = qHTS assay to identify small molecule agonists of the NFkB signaling pathway - cell viability counter screen (AID 1159515; calls by dose curve; also: series mostly up to about 61 µM; % is scaled to controls: 0 for no effect and ±100 for the full control effect; nearly all actives have a fitted effect of over 55% in size)
In short: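 Read by CellTiter-Glo luminescence (30 min, room temperature) in the wells also used for the beta-lactamase FRET read. ME-180 NFkB-bla cells at 2,000 per well were plated overnight, then exposed to compound for 5 hr at 37 C.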

[13] = qHTS assay to identify small molecule agonists of the endoplasmic reticulum stress response signaling pathway (AID 1159516; active = well fitted activation curve with a large enough effect in the signal ratio in the repeat runs, not every such curve was filed as active; the % refers to the signal ratio; also: % is scaled to controls: 0 for no effect and ±100 for the full control effect)
In short: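 Ratiometric FRET readout (405 nm excitation; 460 and 530 nm emission) of a beta-lactamase gene driven by the ER stress response element, after 2 hr substrate loading. HeLa ESRE-bla cells were seeded overnight and treated with compounds for only 5 hr at 37 C.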

[14] = qHTS assay to identify small molecule agonists of the endoplasmic reticulum stress response signaling pathway - cell viability counter screen (AID 1159517; calls by dose curve)
In short: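 Cytotoxicity of test compounds toward ESRE-bla HeLa cells was assessed after 5 hr exposure. The luminescent CellTiter-Glo signal was measured 30 min after reagent addition.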

[15] = qHTS assay to identify small molecule antagonists of the retinoid-related orphan receptor gamma (ROR-gamma) signaling pathway - cell viability counter screen (AID 1159520)
In short: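 Tet-on ROR gamma CHO cells (1,000/well) were plated 4 hr, given compounds in DMSO for 2 hr at 37 C, then induced with 1 uM final doxycycline for 16 hr. Viability was read as ATP by CellTiter-Glo luminescence after 30 min.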

[16] = qHTS assay to identify small molecule agonists of the AP-1 signaling pathway - cell viability counter screen (AID 1159525; calls by dose curve; also: nearly all actives have a fitted effect of over 55% in size)
In short: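 Each titration point was normalised to DMSO and tetra n-octyl ammonium bromide controls. The read was Cell Titer Glo luminescence after 30 min at RT, following 5 h compound exposure of ME-180 AP-1-bla cells at 37 °C.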

[17] = qHTS assay to identify small molecule agonists of the AP-1 signaling pathway (AID 1159526; calls by dose curve; also: % is scaled to controls: 0 for no effect and ±100 for the full control effect)
[18] = target: Vitamin D3 receptor (Homo sapiens) (UniProt P11473); experiment: qHTS assay to identify small molecule antagonists of the vitamin D receptor (VDR) signaling pathway (AID 743223; active = well fitted inhibition curve with a large enough effect in the signal ratio in the repeat runs, not every such curve was filed as active; the % refers to the signal ratio; also: % is scaled to controls: 0 for no effect and ±100 for the full control effect)
In short: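 Fluorescence from LiveBLAzer B/G FRET substrate, read after 2 h at room temperature, reflects beta-lactamase reporter activity in VDR-bla cells treated 16 h at 37C with compounds and agonist 1alpha,25-dihydroxyvitamin D3 (3 nM final).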

[19] = target: Nuclear receptor ROR-gamma (Homo sapiens) (UniProt P51449); experiment: qHTS assay to identify small molecule antagonists of the retinoid-related orphan receptor gamma (ROR-gamma) signaling pathway (AID 1159521)
In short: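 RORγ antagonism is scored from reduced reporter luminescence in Tet-on CHO cells. Induction used 1 uM final doxycycline hyclate for 16 h at 37 C, following a 2 h compound exposure.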

C=CCOC(=O)/C=C\C(=O)OCC=C
inactive: Potency [1] | Potency [2] | Potency [3] | Potency [4] | Potency [5] | Potency [6] | Potency [7] | Potency [8] | outcome [9] | Potency [10] | Potency [11] | outcome [12] | outcome [13] | outcome [14] | Potency [15] | outcome [16] | outcome [17]

[O]=[Bi]
inactive: activity change, negative = cytotoxicity [1] 2.23% [at 5.95 µM] | activation [2] 2.74% [at 5.95 µM] | viability change, negative = cytotoxic [3] -12.9% [at 6.26 µM] | ratio activity, negative = inhibition [4] 3.78% [at 6.26 µM] | activity change, negative = inhibition [5] 6.5% [at 5.95 µM] | viability change, negative = cytotoxic [6] 7.08% [at 5.95 µM] | activation [7] 0.937% [at 5.95 µM] | activity change, negative = cytotoxicity [8] 2.95% [at 5.95 µM] | activity change, negative = inhibition [18] 5.58% [at 6.95 µM] | viability change, negative = cytotoxic [11] -2.19% [at 6.95 µM] | activity, negative = cytotoxic [12] 3.69% [at 6.95 µM] | activation [13] -0.917% [at 6.95 µM] | activity change, negative = cytotoxicity [14] 9.83% [at 6.95 µM] | activity, negative = cytotoxicity [15] 7.56% [at 8.39 µM] | viability change, negative = cytotoxic [16] 2.46% [at 6.97 µM]

CC(C)OCC1CO1 (stereo not drawn)
inactive: Potency [1] | Potency [2] | Potency [3] | Potency [4] | Potency [5] | Potency [6] | Potency [7] | Potency [8] | outcome [9] | outcome [18] | Potency [10] | outcome [12] | outcome [13] | outcome [14] | Potency [15] | outcome [16] | outcome [17]

CC1CC(=O)NN=C1c1ccc(NCC(C)(C)NCC(O)COc2cc(Cl)ccc2C#N)cc1 (stereo not drawn)
inactive: Potency [1] | Potency [5] | Potency [6] | Potency [7] | Potency [8] | outcome [9] | Potency [10] | Potency [11] | outcome [12] | outcome [13] | outcome [14] | Potency [15] | outcome [16]

C[Si]1(C)O[Si](C)(C)O[Si](C)(C)O1
inactive: Potency [1] | Potency [2] | Potency [3] | Potency [6] | Potency [8] | outcome [9] | outcome [18] | Potency [10] | outcome [12] | outcome [13] | Potency [19] | outcome [16] | outcome [17]

O=C(C(=O)c1ccccc1)c1ccccc1
inactive: Potency [1] | Potency [3] | Potency [8] | outcome [9] | Potency [10] | Potency [11] | outcome [12] | outcome [13] | outcome [14] | Potency [15] | outcome [16] | outcome [17]

O=C(N[C@@H](c1ccccc1)[C@@H]1CCCCN1)c1cccc(C(F)(F)F)c1Cl
active: Potency [1] 27.5 µM | Potency [3] 27.5 µM | Potency [6] 43.6 µM | Potency [10] 30.9 µM
inactive: Potency [7] | Potency [8] | outcome [18] | outcome [12] | outcome [13] | outcome [14] | Potency [15] | outcome [16]

CC1=CC(O)CC(C)(C)C1 (stereo not drawn)
inactive: Potency [1] | Potency [2] | Potency [8] | outcome [9] | outcome [18] | Potency [10] | Potency [11] | outcome [12] | outcome [13] | outcome [14] | outcome [16] | outcome [17]

CN1C(=O)CC(C)(c2ccccc2)C1=O (stereo not drawn)
inactive: Potency [1] | Potency [2] | Potency [3] | Potency [6] | Potency [8] | outcome [9] | outcome [18] | Potency [10] | outcome [12] | outcome [13] | outcome [14] | Potency [15] | outcome [16]

O=c1[nH]c2ccc(S(=O)CCN3CCC(Cc4ccc(F)cc4)CC3)cc2o1 (stereo not drawn)
inactive: Potency [1] | Potency [3] | Potency [4] | Potency [8] | Potency [10] | Potency [11] | outcome [12] | outcome [13] | outcome [14] | Potency [15] | outcome [16] | outcome [17]

CC(C)c1nnc2ccc(-c3ocnc3-c3cc(F)ccc3F)cn12
inactive: Potency [1] | Potency [3] | Potency [6] | Potency [7] | Potency [8] | outcome [18] | Potency [10] | Potency [11] | outcome [12] | outcome [13] | outcome [14] | Potency [15]

O=C(O)c1ccc(CO)o1
inactive: Potency [1] | Potency [4] | Potency [5] | Potency [6] | Potency [7] | Potency [8] | outcome [9] | Potency [10] | Potency [11] | outcome [12] | outcome [13] | outcome [14] | Potency [15] | outcome [16] | outcome [17]
